Results filed as inconclusive are left out. Activity calls are given as the source filed them. The calls were made as follows, unless noted: active = hit-call score of the fitted dose curve at least 0.9, where 1 is the maximum; inactive = score below 0.9.
Legend:
[1] = target: Cellular tumor antigen p53 (Homo sapiens) (UniProt P04637); experiment: TOX21_p53_BLA_p2_ratio: Tox21 HCT-116 p53 Agonism Beta-lactamase Assay, Ratio, Phase 2 (AID 2283592; active = hit-call score of the fitted dose curve at least 0.9, where 1 is the maximum)
How it was run: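 In this cell-based reporter format, HCT116 cells were dosed with chemicals delivered from DMSO by 217-fold dilution and incubated 16 h at 37C. Emission at 460 and 530 nm after 2 h CCF4-AM loading provided the ratio, fitted upward versus DMSO.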

[2] = TOX21_p53_BLA_p3_viability: Viability Assessment in the Tox21 HCT-116 p53 Agonism Beta-lactamase Assay, Phase 3 (AID 2283593; active = hit-call score of the fitted dose curve at least 0.9, where 1 is the maximum;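 also: cells exposed to compound for 16 h before reading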)
How it was run: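 HCT116 cells, 4000/well, dosed 5 h after plating by pin transfer (217-fold dilution from DMSO stock) and incubated 16 h at 37C, 5% CO2. Viability read as ATP luminescence with CellTiter-Glo after 30 min at room temperature.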

[3] = target: Cellular tumor antigen p53 (Homo sapiens) (UniProt P04637); experiment: TOX21_p53_BLA_p3_ratio: Tox21 HCT-116 p53 Agonism Beta-lactamase Assay, Ratio, Phase 3 (AID 2283596; active = hit-call score of the fitted dose curve at least 0.9, where 1 is the maximum)
How it was run: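 HCT116 p53-bla cells (4000/well) given compound in DMSO (217-fold dilution) after 5 h, incubated 16 h at 37C. CCF4-AM substrate 2 h at room temperature; 460/530 nm emission ratio, gain fitted against DMSO.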

[4] = TOX21_p53_BLA_p4_viability: Viability Assessment in the Tox21 HCT-116 p53 Agonism Beta-lactamase Assay, Phase 4 (AID 2283597; active = hit-call score of the fitted dose curve at least 0.9, where 1 is the maximum;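 also: hits lower the luminescence signal meaning cytotoxicity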)
How it was run: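 We seeded HCT116 p53 reporter cells at 4000/well and waited 5 h. We then added compounds in DMSO at a 217-fold dilution and incubated for 16 h. Viability was read as CellTiter-Glo luminescence after 30 min at RT.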

[5] = target: Cellular tumor antigen p53 (Homo sapiens) (UniProt P04637); experiment: TOX21_p53_BLA_p5_ratio: Tox21 HCT-116 p53 Agonism Beta-lactamase Assay, Ratio, Phase 5 (AID 2283599; active = hit-call score of the fitted dose curve at least 0.9, where 1 is the maximum)
How it was run: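 HCT-116 p53-bla cells (4000/well) plated 5 h, dosed with compound (217-fold DMSO dilution) for 16 h at 37 C; CCF4-AM substrate 2 h at room temperature. Activity is the 460/530 nm emission ratio (405 nm excitation), fitted in gain-of-signal direction versus DMSO.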

[6] = TOX21_p53_BLA_p5_viability: Viability Assessment in the Tox21 HCT-116 p53 Agonism Beta-lactamase Assay, Phase 5 (AID 2283600; active = hit-call score of the fitted dose curve at least 0.9, where 1 is the maximum)
How it was run: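 Compounds, pinned from DMSO at 217-fold dilution, were left on the cells for 16 h. The viability endpoint was ATP content measured by CellTiter-Glo luminescence, where falling signal reflects cytotoxicity.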

[7] = target: Cellular tumor antigen p53 (Homo sapiens) (UniProt P04637); experiment: TOX21_p53_BLA_p4_ratio: Tox21 HCT-116 p53 Agonism Beta-lactamase Assay, Ratio, Phase 4 (AID 2283601; active = hit-call score of the fitted dose curve at least 0.9, where 1 is the maximum)
How it was run: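 HCT-116 p53 beta-lactamase reporter cells (4000/well) preincubated 5 h, then compound (217-fold dilution of DMSO stock) for 16 h at 37C. CCF4-AM substrate added 2 h at room temperature; 460/530 nm emission ratio fitted upward versus DMSO.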

[8] = CCTE_Harrill_HTTr_Viability_MCF7: CCTE's 6-hour Cell Viability Assessment for the High-Throughput Transcriptomics (HTTr) Platform, in MCF-7 cells cultured in DMEM + 10% fetal bovine serum, Harrill Lab (AID 2284010)
How it was run: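 Membrane integrity was scored by high-content imaging of propidium iodide dye exclusion after a 6 h exposure across an eight-point dilution series. Data were fitted bidirectionally relative to DMSO as negative control and baseline.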

[9] = CCTE_Harrill_HTTr_Apoptosis_MCF7: CCTE's 6-hour Apoptosis Assessment for the High-Throughput Transcriptomics (HTTr) Platform, in MCF-7 cells cultured in DMEM + 10% fetal bovine serum, Harrill Lab (AID 2284011)
How it was run: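 Read-out: CellEvent Caspase 3/7 Green signal by high content imaging, gain-of-signal indicating apoptosis. MCF-7 cells, DMEM + 10% FBS, eight-point dilution series, 6 h exposure. Curves fitted bidirectionally relative to DMSO negative control.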

[10] = CCTE_Shafer_MEA_dev_firing_rate_mean: CCTE's Neural Network Formation Assay for Mean Firing Rate, Shafer Lab (AID 2284031)
How it was run: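 Primary rat cortical neurons on 48-well, 16-electrode MEAs (PEI-coated, laminin at plating), exposed from day 0 with compound renewed at DIV 5 and 9. Spikes recorded DIV 5, 7, 9, 12; well-mean firing rate collapsed to trapezoidal AUC, loss-of-signal vs DMSO.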

[11] = CCTE_Shafer_MEA_dev_per_burst_spike_percent: CCTE's Neural Network Formation Assay for Percent of Spikes in a Burst, Shafer Lab (AID 2284032)
How it was run: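 Rat primary cortical neurons on 16-electrode MEA wells, dosed from plating day 0 for 12 days with renewal on DIV 5 and 9; spikes-in-bursts percentage averaged over bursting electrodes, collapsed as AUC across days 5, 7, 9, 12; loss direction versus DMSO.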

[12] = CCTE_Shafer_MEA_dev_active_electrodes_number: CCTE's Neural Network Formation Assay for Number of Active Electrodes, Shafer Lab (AID 2284040; active = hit-call score of the fitted dose curve at least 0.9, where 1 is the maximum)
How it was run: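 Rat cortical primary cultures, 1.5 x 10^5 cells/well, PEI-coated MEA, laminin drop. Continuous exposure DIV 0–12; full media/compound change DIV 5, 9. Readout: electrodes with mean firing ≥5 spikes/min; AUC across days; loss vs DMSO.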

[13] = CCTE_Shafer_MEA_dev_burst_rate: CCTE's Neural Network Formation Assay for Burst Rate, Shafer Lab (AID 2284042)
How it was run: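 Primary rat cortical neurons on PEI-coated 48-well MEA plates (laminin added with cells at plating) (16 electrodes/well), exposed from plating to day 12, dosing renewed at DIV 5 and 9. Burst rate averaged over active electrodes, recorded DIV 5, 7, 9, 12, summarized as AUC; loss versus DMSO.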

[14] = CCTE_Shafer_MEA_dev_bursting_electrodes_number: CCTE's Neural Network Formation Assay for Number of Bursting Electrodes, Shafer Lab (AID 2284043; active = hit-call score of the fitted dose curve at least 0.9, where 1 is the maximum)
How it was run: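 Primary rat cortical neurons plated on 16-electrode MEA wells, exposed from day 0 with compound renewed at DIV 5 and 9. Electrodes bursting ≥1 burst per 2 min counted on days 5, 7, 9 and 12; trapezoidal AUC across days, fitted for loss versus DMSO.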

[15] = CCTE_Shafer_MEA_dev_per_burst_interspike_interval: CCTE's Neural Network Formation Assay for Burst Interspike Interval, Shafer Lab (AID 2284044)
How it was run: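 Readout is the average time between spikes inside single-electrode bursts, taken as a well mean across bursting electrodes. Cortical neurons from rat developed networks on MEA plates under continuous 12-day exposure; recordings on days 5, 7, 9 and 12 were integrated by trapezoidal AUC.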

[16] = CCTE_Shafer_MEA_dev_burst_duration_mean: CCTE's Neural Network Formation Assay for Mean Burst Duration, Shafer Lab (AID 2284045)
How it was run: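 Primary rat cortical neurons on 48-well 16-electrode MEA plates, exposed from day 0 with renewal at DIV 5 and 9; spontaneous activity recorded on days 5, 7, 9, 12. Well-mean burst duration across bursting electrodes, collapsed as trapezoidal AUC; DMSO baseline.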

[17] = CCTE_Shafer_MEA_dev_interburst_interval_mean: CCTE's Neural Network Formation Assay for Mean Interburst Interval, Shafer Lab (AID 2284046);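 also: well-mean interburst interval of bursting electrodes as AUC over four recording days; curve fitted for decrease in interburst interval relative to DMSO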
How it was run: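 Recordings on days 5, 7, 9 and 12 give well-mean interburst interval across actively bursting electrodes, summarized as area under the curve. Cultures: rat cortical neurons, continuous exposure from day 0, compound renewed at feeds; decrease analyzed versus DMSO.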

[18] = CCTE_Shafer_MEA_dev_inter_network_spike_interval_mean: CCTE's Neural Network Formation Assay for Mean Inter-network Spike Interval, Shafer Lab (AID 2284047)
How it was run: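 Primary rat cortical neurons on 16-electrode MEA wells, exposed from plating day 0 through DIV 12, compound renewed at DIV 5 and 9 media changes. Mean interval between network-spike peaks recorded DIV 5, 7, 9, 12; collapsed as trapezoidal AUC, fitted downward versus DMSO.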

[19] = CCTE_Shafer_MEA_dev_network_spike_number: CCTE's Neural Network Formation Assay for Number of Network Spikes, Shafer Lab (AID 2284048)
How it was run: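 Primary rat cortical neurons on PEI/laminin 48-well MEA plates, dosed from plating day 0 for 12 days, renewed at DIV 5 and 9. Network spike counts recorded DIV 5, 7, 9, 12, collapsed as trapezoidal AUC; DMSO baseline.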

[20] = CCTE_Shafer_MEA_dev_network_spike_peak: CCTE's Neural Network Formation Assay for Mean Number of Electrodes in Network Spike, Shafer Lab (AID 2284049)
How it was run: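 Network-spike peak electrode count from recordings on days 5, 7, 9 and 12 was combined as trapezoidal area under the curve. Rat cortical cultures were treated continuously from plating, with compound renewed at each feed (DIV 5, 9); fits versus DMSO.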

[21] = CCTE_Shafer_MEA_dev_spike_duration_mean: CCTE's Neural Network Formation Assay for Mean Spike Duration, Shafer Lab (AID 2284051);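 also: mean network spike duration pooled as area under curve over DIV 5 to 12 recordings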
How it was run: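 Primary rat cortical neurons on 16-electrode MEA wells (PEI-coated, laminin in plating drop), exposed from plating through DIV 12 with compound renewed at DIV 5 and 9. Mean network-spike duration recorded DIV 5, 7, 9, 12; trapezoidal AUC across days, DMSO baseline.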

[22] = CCTE_Shafer_MEA_dev_network_spike_duration_std: CCTE's Neural Network Formation Assay for Standard Deviation of Network Spike Duration, Shafer Lab (AID 2284052);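 also: area under curve of spike duration SD across recording days 5 to 12; hits are decreases in network spike duration SD versus DMSO vehicle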
How it was run: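 Primary rat cortical neurons on PEI-coated 16-electrode MEA wells, exposed from plating day 0 through day 12 with compound renewed at DIV 5 and 9. Network spike duration SD recorded on days 5, 7, 9, 12, collapsed as trapezoidal AUC; loss-of-signal fit versus DMSO.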

[23] = CCTE_Shafer_MEA_dev_per_network_spike_spike_number_mean: CCTE's Neural Network Formation Assay for Mean Number of Spikes in a Network Spike, Shafer Lab (AID 2284053)
How it was run: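 Primary rat cortical neurons on 48-well, 16-electrode MEA plates were exposed from plating to DIV 12, with dosing renewed on DIV 5 and 9. Spikes per network spike (0.05 s peak window) were recorded on DIV 5, 7, 9 and 12 and collapsed as trapezoidal AUC versus DMSO.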

[24] = CCTE_Shafer_MEA_dev_per_network_spike_spike_percent: CCTE's Neural Network Formation Assay for Percent of Spikes in a Network Spike, Shafer Lab (AID 2284054)
How it was run: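 Rat primary cortical neurons were grown on 48-well MEA plates (16 electrodes/well), exposed from plating day 0 through day 12, with treatment renewed on DIV 5 and 9. Percent of spikes within 0.05 s network-spike peaks was measured, summarised as AUC across days 5, 7, 9, 12.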

[25] = UKN5_HCS_SBAD2_cell_viability: Viability Assessment in the University of Konstanz (UKN) Leist Lab Neurite Outgrowth Assay in human iPSC-derived immature Dorsal Root Ganglia Neurons (UKN5) (AID 2284056)
How it was run: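 iPSC-derived immature peripheral neurons (SBAD2) seeded on Matrigel with CHIR99021, SU5402 and DAPT, dosed 1 h later for 24 h. Viability from Hoechst H-33342 and calcein-AM live staining, high-content imaging; bidirectional fit versus DMSO.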

[26] = CCTE_Shafer_MEA_dev_LDH: CCTE's Lactate Dehydrogenase Assay for Cytotoxicity in the Neural Network Formation Assay, Shafer Lab (AID 2284068; active = hit-call score of the fitted dose curve at least 0.9, where 1 is the maximum;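 also: exposure for twelve days from plating with re-dosing on DIV 5 and 9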)
How it was run: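 Primary rat cortical neurons were plated on PEI/laminin MEA plates and exposed from day 0 for twelve days, with compound renewed at DIV 5 and 9. Cytotoxicity was determined by spectrophotometric LDH assay relative to DMSO.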

[27] = UKN5_HCS_SBAD2_neurite_outgrowth: University of Konstanz (UKN) Leist Lab Neurite Outgrowth Assay in human iPSC-derived immature Dorsal Root Ganglia Neurons (UKN5) (AID 2284070); details: actives raise or lower the signal
How it was run: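 Human iPSC-derived immature DRG neurons (SBAD2) on Matrigel with CHIR99021 (1.5 uM), SU5402 (5 uM), DAPT (5 uM); compounds added 1 h post-seeding for 24 h. Calcein-AM neurite area imaged; bidirectional fit vs DMSO.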

[28] = CCTE_Shafer_MEA_dev_AB: CCTE's Alamar Blue Assay for Cytotoxicity in the Neural Network Formation Assay, Shafer Lab (AID 2284083; active = hit-call score of the fitted dose curve at least 0.9, where 1 is the maximum;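 also: twelve days of exposure from plating with re-dosing on DIV 5 and 9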)
How it was run: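 Primary rat cortical neurons on PEI-coated 48-well MEA plates, 1.5 x 10^5 cells/well in laminin drop; compound exposure from day 0 of plating for twelve days, renewed at medium changes on DIV 5 and 9. Viability read as resazurin reduction by fluorescence, relative to DMSO.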

[29] = CCTE_Shafer_MEA_dev_mutual_information_norm: CCTE's Neural Network Formation Assay for Mutual Information Normalization, Shafer Lab (AID 2284091)
How it was run: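 Primary rat cortical neurons on PEI-coated 48-well MEA plates, 1.5 x 10^5 cells/well, exposed from day 0 through day 12 with re-dosing at DIV 5 and 9. Mutual information between electrodes recorded days 5, 7, 9, 12; trapezoidal AUC, loss-of-signal fit versus DMSO.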

Measured: outcome

Sequence of Cellular tumor antigen p53 (Homo sapiens) (P04637 whole entry, looked up): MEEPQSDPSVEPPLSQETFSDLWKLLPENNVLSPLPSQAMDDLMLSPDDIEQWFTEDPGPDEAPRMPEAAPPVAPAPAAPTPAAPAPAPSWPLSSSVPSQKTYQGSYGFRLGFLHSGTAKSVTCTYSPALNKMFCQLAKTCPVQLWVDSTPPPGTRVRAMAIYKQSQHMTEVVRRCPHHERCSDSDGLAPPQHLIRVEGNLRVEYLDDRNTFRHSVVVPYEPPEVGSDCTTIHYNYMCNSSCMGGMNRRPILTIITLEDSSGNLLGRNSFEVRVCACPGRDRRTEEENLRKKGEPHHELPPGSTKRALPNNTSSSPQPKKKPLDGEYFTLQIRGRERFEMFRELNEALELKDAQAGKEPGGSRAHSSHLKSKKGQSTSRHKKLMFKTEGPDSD

C[C@@H]1C[C@H]2[C@@H]3CCC4=CC(=O)C=C[C@]4(C)[C@@]3(F)[C@@H](O)C[C@]2(C)[C@@]1(O)C(=O)CO
inactive: all assays above

— PubChem BioAssay (EPA / NIEHS)
